The text below walks through data of ChEMBL document CHEMBL1157539, “Thousands of chemical starting points for antimalarial lead identification” (Nature, 2010).

Molecules are shown by their SMILES.

What all share (type): functional
For assay [1], the system named is Plasmodium falciparum. Description: GSK_TCMDC: Inhibition of Plasmodium falciparum 3D7 in whole red blood cells, using parasite LDH activity as an index of growth. Test compounds present at 2uM.
Assay [2] concerns Plasmodium falciparum. Description: GSK_TCMDC: Inhibition of Plasmodium falciparum Dd2 in whole red blood cells, using parasite LDH activity as an index of growth. Test compounds present at 2uM.
For the next assay, the system named is HepG2. Put plainly: GSK_TCMDC: Percent inhibition of human HepG2 cell line. Test compounds present at 10uM.

Turning to `CN1CCC(C(=O)Nc2cccc(-c3ccc(-c4nc5cc(C(F)(F)F)ccc5[nH]4)cc3)c2)CC1`, the Inhibition (as a rule, the share of the control response that was lost under treatment) in the assay on Plasmodium falciparum [1] is 100%; with Plasmodium falciparum [2], 99%; with HepG2, 38%.

Consider `CC(C)N1CCN(C(CN2CCN(CCCOc3cccc4ccccc34)CC2)c2ccc(F)cc2)CC1.Cl` (stereo not drawn), for which the Inhibition in the assay with Plasmodium falciparum [1] came to 100%; with Plasmodium falciparum [2], 75%; with HepG2 it was 54%.

Consider `O=C1C(c2ccccc2)=C(Nc2cc(Cl)cc(Cl)c2)c2ccccc21`, for which the results for the Inhibition with Plasmodium falciparum [1], in the assay on Plasmodium falciparum [2] and in the assay with HepG2 were 96%, 94% and 0%, respectively.

As to `Cc1ccc2c(Cl)c(C(=O)N3CCCc4ccccc43)sc2c1`, the Inhibition in the assay with Plasmodium falciparum [1] turned out to be 99%; in the assay with Plasmodium falciparum [2] it was 15%; in the assay with HepG2, 4%.

`Cl.c1ccc(Oc2ccc(Nc3ccnc(Nc4ccc(OCCN5CCCCC5)cc4)n3)cc2)cc1`: the Inhibition is 97% with Plasmodium falciparum [1], 66% with Plasmodium falciparum [2] and 23% in the assay on HepG2.

With `Cc1noc(C)c1-c1ccc2c(Nc3ccc([N+](=O)[O-])cc3)c(C(N)=O)cnc2c1.Cl`, the Inhibition amounted to 100% in the assay on Plasmodium falciparum [1], 98% in the assay on Plasmodium falciparum [2] and 4% in the assay on HepG2.

With `CCN(CC)S(=O)(=O)c1ccc(C=CC(=O)Nc2cc(Cl)ccc2N2CCOCC2)cc1`, the Inhibition in the assay with Plasmodium falciparum [1] came out at 90%; in the assay with Plasmodium falciparum [2] it was 65%; with HepG2, 3%.

As to `O=C(Nc1cccc(C(F)(F)F)c1)Nc1ccc(Cl)c(C(F)(F)F)c1`, the Inhibition in the assay on Plasmodium falciparum [1] is on record as 99%; in the assay with Plasmodium falciparum [2], 99%; with HepG2, 0%.

As to `COc1cc2nc(NCCc3cccc(Cl)c3)nc(NCc3ccccc3)c2cc1OC`, the figures for the Inhibition in the assay with Plasmodium falciparum [1], in the assay with Plasmodium falciparum [2] and in the assay on HepG2 were 100%, 100% and 97%, respectively.

Regarding `O=C(Cc1ccc(-n2cnnn2)cc1)N(Cc1cncn1Cc1cccc(C(F)(F)F)c1)CC1CC1`, the Inhibition in the assay on Plasmodium falciparum [1] was found to be 86%; in the assay with Plasmodium falciparum [2], 0%; in the assay on HepG2, 0%.

In the case of `O=C(N[C@@H](Cc1ccccc1)C(=O)NCCN1CCCCC1)c1ccc(O)c(-c2ccc(Cl)c(Cl)c2)c1`, the Inhibition amounted to 99% in the assay with Plasmodium falciparum [1], 97% with Plasmodium falciparum [2] and 6% with HepG2.
